Among the data in PubChem BioAssay (NCI) are growth values, retold here.

Structures are written as SMILES. The panel holds about 83,000 compounds, 20% with a hit somewhere; the sample as a whole holds those more often.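 Assay: single dose, 48 h. Readout: percent growth (0 = no net growth; negative = cell death). Active: <10.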 A number with no mark means an inactive call. Calls of active or inactive are those of the source.

Test systems include SR leukemia; RPMI-8226 leukemia; OVCAR-8 ovarian; OVCAR-5 ovarian; OVCAR-4 ovarian; SK-OV-3 ovarian; IGROV1 ovarian; NCI/ADR-RES ovarian; T-47D breast; BT-549 breast; MDA-MB-435 melanoma; SW-620 colon; MCF7 breast; HCT-116 colon; HCC-2998 colon; KM12 colon; HS 578T breast; OVCAR-3 ovarian.
What all share (test): NCI-60 one-dose screen, 48 h (100 = growth as untreated, 0 = no growth, -100 = all killed)
Conditions in all cases: 10 µM unless noted

Turning to `CC(=O)OCC(=O)[C@@]1(O)[C@H](C)C[C@H]2[C@@H]3C=C(C)C4=Cc5c(cnn5-c5ccc(F)cc5)C[C@]4(C)[C@H]3[C@@H](O)C[C@@]21C`, the growth is 0.104% (active) with SR leukemia; -16.8% (active) with RPMI-8226 leukemia; 32.7% in the assay on OVCAR-8 ovarian; 16.9% with OVCAR-5 ovarian; 38.8% with OVCAR-4 ovarian; 23.9% in the assay with SK-OV-3 ovarian. For the same molecule, the growth in the assay with IGROV1 ovarian is 16%; with NCI/ADR-RES ovarian, 18.6%; with T-47D breast, 42.9%; in the assay with BT-549 breast, 54.8%; with MDA-MB-435 melanoma it was 23.3%; in the assay on SW-620 colon, -70.3% (active). For the same molecule, the growth in the assay on MCF7 breast was 18.9%; with HCT-116 colon, 15.7%; in the assay on HCC-2998 colon, -35.3% (active); in the assay on KM12 colon it was -46.7% (active).
With `CCCCCCCCCCCCCCCCC(=O)O.CCCCCCCCCCCCCCCCCC(=O)O.CCCCCCCCCCCCCCCCCC(=O)O.CCCCCCCCCCCCCCCCCC(=O)O.CCCCCCCCCCCCCCCCCC(=O)O.CO[CH-]OC12COC1CC(O)C1(C)C(O)C(OC(C)O)C3=C(C)C(OC(=O)C(O)C([NH-])c4ccccc4)CC(O)(C(OC(=O)c4ccccc4)C21)C3(C)C.[Cu+].[Zn].[Zn].[Zn].[Zn].[Zn]` (configuration not stated), the growth was 37.4% in the assay on SR leukemia; 22.4% in the assay on RPMI-8226 leukemia; 45.4% in the assay with OVCAR-8 ovarian; 24.9% with OVCAR-5 ovarian; 40.1% with OVCAR-4 ovarian; 39.4% in the assay on SK-OV-3 ovarian. Further, the growth in the assay on IGROV1 ovarian was 33.4%; with HS 578T breast it was 10.5%; in the assay with NCI/ADR-RES ovarian, 42.4%; in the assay on BT-549 breast it was 46.2%; in the assay with MDA-MB-435 melanoma it was 10.9%; in the assay with SW-620 colon it was 44.7%. The growth is 22.1% in the assay with MCF7 breast, 13.3% in the assay with HCT-116 colon, 21.6% with HCC-2998 colon and 19.9% in the assay on KM12 colon.
As for `CC(C)(C)c1cc(C[P+](c2ccc(Cl)cc2)(c2ccc(Cl)cc2)c2ccc(Cl)cc2)cc(C(C)(C)C)c1O`, the growth in the assay on SR leukemia was 39.5%; in the assay on RPMI-8226 leukemia, 10.9%; with OVCAR-8 ovarian, 85.8%; in the assay with OVCAR-5 ovarian, 105%; in the assay with OVCAR-4 ovarian it was 79.2%; in the assay on SK-OV-3 ovarian, 88.9%. The growth in the assay on IGROV1 ovarian was 52.1%; in the assay with HS 578T breast, 105%; in the assay with NCI/ADR-RES ovarian, 97.2%; in the assay on BT-549 breast, 102%; with MDA-MB-435 melanoma it was 84.7%; in the assay with SW-620 colon, 79.6%. The growth in the assay with MCF7 breast was 65.1%; with HCT-116 colon it was 40.7%; in the assay on HCC-2998 colon, 107%; in the assay on KM12 colon it was 88.9%.
On to `CCOC(=O)C1C(=O)C(=O)N(C(C)C)C1C(=O)OCC` (configuration not stated), for which the growth in the assay on SR leukemia was 108%; in the assay with RPMI-8226 leukemia, 106%; in the assay with OVCAR-8 ovarian, 91.4%; with OVCAR-5 ovarian, 92.9%; in the assay with OVCAR-4 ovarian, 106%; in the assay on SK-OV-3 ovarian, 109%. The growth in the assay on OVCAR-3 ovarian was 108%; with HS 578T breast it was 96.5%; in the assay with NCI/ADR-RES ovarian, 106%; with T-47D breast it was 105%; in the assay with BT-549 breast, 119%; with MDA-MB-435 melanoma, 104%. Further, the growth with SW-620 colon was 103%; in the assay on MCF7 breast, 99.8%; in the assay on HCT-116 colon, 110%; with HCC-2998 colon it was 104%; with KM12 colon it was 98.9%.
For the molecule `CC(O)CN(CC(C)O)N(CC(C)O)CC(C)O` (configuration not stated), the growth in the assay on SR leukemia was 94.2%; in the assay on RPMI-8226 leukemia, 98.9%; in the assay with OVCAR-8 ovarian it was 97.9%; in the assay with OVCAR-5 ovarian, 101%; in the assay with OVCAR-4 ovarian, 98.2%; with SK-OV-3 ovarian, 109%. In addition, the growth with OVCAR-3 ovarian is 109%; in the assay with HS 578T breast, 108%; in the assay with NCI/ADR-RES ovarian, 106%; in the assay with T-47D breast, 105%; in the assay with BT-549 breast it was 94.9%; in the assay on MDA-MB-435 melanoma it was 104%. Also, the growth in the assay with SW-620 colon is 104%; in the assay with MCF7 breast it was 101%; in the assay with HCT-116 colon it was 102%; in the assay with HCC-2998 colon it was 107%; in the assay with KM12 colon, 109%.
Regarding `COc1ccc(/C=C/C(=O)/C=C/c2cc3ccccc3[nH]c2=O)cc1`, the growth is -2.08% (active) in the assay on SR leukemia; -22% (active) with RPMI-8226 leukemia; -11.8% (active) in the assay on OVCAR-8 ovarian; 125% with OVCAR-5 ovarian; 74.5% with OVCAR-4 ovarian; 88.8% with SK-OV-3 ovarian. Also, the growth in the assay on OVCAR-3 ovarian is 32%; in the assay with HS 578T breast, 102%; in the assay on NCI/ADR-RES ovarian, 92.5%; in the assay with T-47D breast it was 57.1%; with BT-549 breast, 64.9%; with MDA-MB-435 melanoma, 13.6%. The growth was 36.4% in the assay on SW-620 colon; 14.5% in the assay with MCF7 breast; -30.8% (active) in the assay on HCT-116 colon; 96.7% in the assay with HCC-2998 colon; 27.6% with KM12 colon.
Turning to `CCN(CC)CCCNc1c2ccc(Cl)cc2nc2ccc(OC)cc12`, the growth was -30.3% (active) in the assay on SR leukemia; -21.5% (active) in the assay with RPMI-8226 leukemia; 4.01% (active) in the assay on OVCAR-8 ovarian; 3.61% (active) with OVCAR-5 ovarian; -35.2% (active) in the assay with OVCAR-4 ovarian; 3.94% (active) in the assay on SK-OV-3 ovarian. In addition, the growth is 6.62% (active) in the assay on IGROV1 ovarian; 34.1% in the assay with HS 578T breast; 0.48% (active) in the assay on NCI/ADR-RES ovarian; -90.5% (active) in the assay on MDA-MB-435 melanoma; 3.44% (active) with SW-620 colon; -16.4% (active) with MCF7 breast. Also, the growth is -4.77% (active) in the assay with HCT-116 colon, -68.1% (active) in the assay with HCC-2998 colon and 0.483% (active) in the assay with KM12 colon.
Regarding `COc1ccc(-c2nc(SCC(C)C)nc(Nc3ccccc3)c2C#N)cc1`, the growth was 48.9% in the assay with SR leukemia; 87.6% in the assay on RPMI-8226 leukemia; 74.4% in the assay with OVCAR-8 ovarian; 103% in the assay on OVCAR-5 ovarian; -12.2% (active) with OVCAR-4 ovarian; 97.6% with SK-OV-3 ovarian. In addition, the growth in the assay with IGROV1 ovarian was 74.7%; in the assay on NCI/ADR-RES ovarian it was 85.9%; with T-47D breast it was 51.3%; in the assay with BT-549 breast, 101%; in the assay with MDA-MB-435 melanoma, 92.8%; in the assay on SW-620 colon it was 67.8%. Further, the growth with MCF7 breast is 75.7%; in the assay with HCT-116 colon, 38.5%; in the assay with HCC-2998 colon it was 99.3%; with KM12 colon, 97.9%.
With `O=C(CCl)c1ccc2c(c1)CCCC2`, the growth is 7.36% (active) in the assay on SR leukemia; 84.6% in the assay on RPMI-8226 leukemia; 95.6% in the assay with OVCAR-8 ovarian; 107% in the assay with OVCAR-5 ovarian; 107% in the assay on OVCAR-4 ovarian; 110% in the assay with SK-OV-3 ovarian. The growth with IGROV1 ovarian was 89.2%; with HS 578T breast, 94.7%; with NCI/ADR-RES ovarian, 108%; in the assay with T-47D breast, 87.9%; in the assay with BT-549 breast it was 83.5%; with MDA-MB-435 melanoma, 111%. Also, the growth is 82.6% in the assay on SW-620 colon; 86.5% with MCF7 breast; 84.2% with HCT-116 colon; 111% with HCC-2998 colon; 107% in the assay on KM12 colon.
